Results on 59 molecules are retold here after PubChem BioAssay AID1259309 (ICCB-Longwood Screening Facility, Harvard Medical School, 2017).

Where “and” joins values, the source holds several entries; their conditions need not be identical. Identical values can stand only once. Screen size: about 330,000 compounds; about 1,800 (0.55%) were called active. Cut-off read from the data, not from the text of the source: active = growth inhibition above about 68%; inactive = the rest. For the sample, actives were picked, then their nearest neighbours and some compounds at random.

This assay can be described thus: growth inhibition of ugtP-null S. aureus, primary screen, RN4220 ugtP deletion, OD600 (AID 1259309).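 Note: plate controls were untreated wells for no effect and antibiotic for full effect.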 The settings on record: 16 h, stronger effect = higher value.
Regarding `Cc1cccc(NC(=S)NN=C(c2ccccc2)C(C)C)c1`, the growth inhibition was 36.3% (inactive). As for `Cc1ccc(C)c(NC(=O)c2cc(-c3cc(C)cc(C)c3O)n[nH]2)c1`, the growth inhibition is 99.5% (active). As for `Fc1cccc(C=NN=Cc2cccc(F)c2)c1`, the figure is 2.16% (inactive); as for `CCOC1OC(C(=O)N2CCN(Cc3ccc4c(c3)OCO4)CC2)=CC(c2cn(C(C)=O)c3ccccc23)C1CCCO` (centres undefined), -12.6% (inactive) and 8.11% (inactive); as for `Cc1cccc(-n2c(C)cc(C=NNC(=O)c3ccco3)c2C)c1`, -2.71% (inactive). `FC(F)(F)c1cccc(NC(=S)Nc2cccc(Cl)c2)c1`: the growth inhibition is 93.1% (active). The value for `O=C(O)c1ccc(NC(=NS(=O)(=O)c2ccc(Cl)cc2)c2ccccc2)cc1` was 4.64% (inactive). The value for `Cc1ccc(NC(=S)Nc2ccc(F)cc2)cc1` was -2.35% (inactive); that for `Cc1ccc(C(=O)NCC(=O)NN=Cc2cccs2)cc1[N+](=O)[O-]` was 4.96% (inactive). With `Cc1ccccc1NC(=O)CSC(=O)c1ccccc1`, the growth inhibition was 5.32% (inactive). With `OCCN(Cc1ccccc1)Cc1ccc(Cl)cc1`, the growth inhibition is -6.5% (inactive).

Consider `CC(=O)Nc1ccc(C(=O)NN=CC2CC3C=CC2C3)cc1` (centres undefined), for which the growth inhibition was 9.12% (inactive). The value for `Cc1[nH]n(-c2cccc(Cl)c2)c(=O)c1-c1ccc(Cl)cc1` was 87.7% (active); that for `C[C@]12CCC3c4ccc(OC(=O)c5ccccc5)cc4CCC3C1CCC2O` (some centres undefined) was 19.4% (inactive). Take `COc1cc(C(=O)NN=Cc2cn(Cc3cccc(F)c3)c3ccccc23)ccc1O`: the growth inhibition is -6.8% (inactive).

Take `COc1ccc(C2NC(=O)c3ccccc3N2)cc1` (centres undefined): the growth inhibition was 6.04% (inactive).

As to `CC(=O)C(=NNc1ccccc1)Sc1nnc(-c2ccccc2)n1-c1ccccc1`, the growth inhibition was -0.945% (inactive).

`O=C(c1cccc([N+](=O)[O-])c1)N1CCN(Cc2ccccc2)CC1`: the growth inhibition is 9.07% (inactive). As for `C/[N+]([O-])=C\c1ccc([N+](=O)[O-])o1`, the figure is 96.9% (active); as for `O=C(CCC(=O)Nc1ccc(F)cc1)NN=Cc1ccccc1`, -1.26% (inactive). The value for `O=C(NN=Cc1cccs1)c1cnccn1` was 1.82% (inactive); that for `CCOC(=O)C1(CCOc2ccccc2)CCN(Cc2cc(OC)cc(OC)c2)CC1` was 2.42% (inactive). The value for `O=C(NCc1ccc2c(c1)OCO2)c1c(-c2ccsc2)sc2ccccc12` was 13.5% (inactive). For `Cc1ccc(O)c(-c2cc(C(=O)NCc3ccccc3)[nH]n2)c1`, the growth inhibition was 7.53% (inactive). In the case of `COc1cccc(C=NNc2ncnc3c2ncn3Cc2ccccc2)c1O`, the growth inhibition is 2.15% (inactive).

Regarding `CCCc1noc2c1C(=NO)CCC2`, the growth inhibition was 0.229% (inactive). Consider `CC(=NOC(=O)c1ccc(C)cc1)C(=O)c1ccc(Br)cc1`, for which the growth inhibition was 0.731% (inactive). The value for `CSCCC(NC(=O)c1ccc(Cl)cc1Cl)C(=O)NNC(=O)c1csc(N2CCOCC2)n1` (centres undefined) was 6.67% (inactive); that for `COc1ccc(C=NNC(=O)CN2CCCC2)cc1` was 3.93% (inactive); that for `O=C(/C=C/c1ccc([N+](=O)[O-])o1)NNC(=O)c1ccc(F)cc1` was 98.7% (active).

Turning to `Cc1nnc(SCC(=O)Nn2cnnc2)s1`, the growth inhibition was -2.34% (inactive). The value for `COc1ccc(C(=O)NN=Cc2ccc(OC(=O)c3cccc4ccccc34)c([N+](=O)[O-])c2)cc1` was 96.8% (active); that for `Cc1cc(C(=O)NN=C2CCCC(C)C2)n[nH]1` (centres undefined) was 1.57% (inactive). As for `O=c1[nH]ncc(NN=Cc2cccnc2)c1Cl`, the figure is 8.44% (inactive); as for `COc1ccc2c(c1)SC(C)CC2=O` (centres undefined), -4.08% (inactive). The value for `O=c1c2nnn(-c3ccccc3)c2ncn1CC=Cc1ccccc1` was 12.1% (inactive); that for `CCn1c2c(c3ccc(OC)cc31)CCCC2=O` was 95.9% (active); that for `CCC1=C(OC(=O)N(CC)CC)N2C(=O)OC(=NCC3CC3)[C@]2(Cc2ccccc2)C2C1=CCC1C(=O)N(CC(=O)OC)C(=O)C12` (some centres undefined) was 5.55% (inactive). `CS(=O)(=O)c1ccc(CNC(=O)[C@]2(C(F)(F)F)CC(CCc3ccccc3)CCCO2)cc1` (some centres undefined): the growth inhibition is -0.803% (inactive).

As for `O=C(COC(=O)c1ccc([N+](=O)[O-])cc1Cl)NC(=O)c1ccccc1`, the growth inhibition was -1.26% (inactive). As for `CCC(C)N1CCC2(CC1)N=c1c(c3c4c5c(C)c(O)c3c(O)c1=NC(=O)C(C)=CC=CC(C)C(O)C(C)C(O)C(C)C(OC(C)=O)C(C)C(OC)C=CO[C@@](C)(O5)C4=O)N2` (some centres undefined), the growth inhibition is 99.6% (active). Regarding `O=C(/C=C/Nc1ccccc1)c1cnc(-c2ccccc2)s1`, the growth inhibition was -8.21% (inactive). With `O=C(Nc1nnc(C2COc3ccccc3O2)o1)c1ccc(F)cc1` (centres undefined), the growth inhibition was 90.2% (active). Consider `CN(Cc1c(C(=O)NN=Cc2cccc(F)c2)nnn1-c1nonc1N)c1ccccc1`, for which the growth inhibition is 0.685% (inactive). As for `CC1CN(C(C)CO)C(=O)c2cc(NS(=O)(=O)c3ccccc3)ccc2OC1CN(C)C(=O)Nc1ccc2c(c1)OCO2` (centres undefined), the figure is 1.83% (inactive); as for `CC(C)=CCc1c(O)c(CC=C(C)C)c2occ(-c3ccc(O)cc3)c(=O)c2c1O`, 98.5% (active). The value for `CC(C)(C)Oc1ncc(Br)c(OC(C)(C)C)n1` was 2.82% (inactive); that for `CCOc1ccc2c(c1)C(c1ccc(C)cc1)=NNC(c1ccc(C)cc1)=N2` was 10.8% (inactive); that for `O=C(Oc1ccc(C=NNc2ccccc2)cc1)c1ccccc1` was -8.03% (inactive). Take `O=C(NC(=S)Nc1ccccc1N1CCCCC1)c1ccc(F)cc1`: the growth inhibition was 59.3% (inactive). In the case of `OCCC1CC(O)C(O)[C@]2(OCCCc3ccccc32)O1` (some centres undefined), the growth inhibition is 4.16% (inactive) and 2.75% (inactive). Take `Cc1ccc(OC(=O)c2cc3ccccc3o2)cc1`: the growth inhibition was 98% (active). As for `O=C1/C(=C/c2cccs2)CCC1C1CCCC1` (centres undefined), the figure is 8.34% (inactive); as for `Cc1ccc(C(=O)NNC(=O)C(C)Oc2ccc3ccccc3c2)o1` (centres undefined), 8% (inactive); as for `O=C(O)CCC(=NNC(=O)c1cn(-c2ccccc2)nc1-c1ccccc1)C(=O)O`, 0.633% (inactive). The value for `COc1ccc(C2C3=C(CCCC3=O)N(CC(=O)O)C3=C2C(=O)CCC3)cc1` was 7.87% (inactive). The value for `Cn1ccc(=Nc2ccc(NC(=O)c3ccc(N=c4ccn(C)c5ccc([N+](=O)[O-])cc45)cc3)cc2)cc1` was 99.6% (active); that for `O=C1/C(=C/c2cccs2)CCc2ccccc21` was 18.9% (inactive).

On to `CCOC(=O)CN1C(=O)NC(c2ccco2)C(C(C)=O)=C1C` (centres undefined), for which the growth inhibition was -0.836% (inactive).
